High-throughput results: PubChem, The Scripps Research Institute Molecular Screening Center
The list is not random: actives were taken first. Their share in the collection is about 5.7%.
DAX1 inh-1: inhibits human nuclear receptor DAX1; P51843; HEK293 Gal4-DAX1 luciferase reporter, luminescence; inhibition, % at 6.75 µM; 340,000 compounds, 0.99% hits;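 active = inhibition above the mean over all tested compounds plus 3 SD, cut at about 4.2% in these data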;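 also: 0% = DAX1-transfected cells with DMSO and 100% = empty-vector control cells with DMSO; inhibition shows as a rise in luminescence from relieved DAX1 repression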
ssDAF12 agonist: S. stercoralis DAF-12 activation, primary screen. activation, % at 6.8 µM. 370,000 compounds, 1% hits. AID 652126. HEK293 ssDAF-12/GRIP1 lit1-tk-luc reporter, luminescence; % of 3 µM dafachronic acid response;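 active = activation above the mean over all tested compounds plus 3 SD, cut at about 0.9% in these data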;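 also: 0% = DMSO-only wells and 100% = 3 µM delta7-dafachronic acid wells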
AHR act: human AHR activation; P35869; AHR-responsive luciferase reporter cells, luminescence; activation, % at 5 µM; 320,000 compounds, 2.5% hits; AID 2796; in the data active = activation above about 47%;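 also: 0% = vehicle wells and 100% = reference agonist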
hcDAF-12 act: activators of H. contortus DAF-12 nuclear receptor. HEK293 hcDAF-12 lit1-tk-luc reporter, luminescence; 0% DMSO, 100% Δ7-dafachronic acid. activation, % at 6.8 µM. 370,000 compounds, 1.4% hits. AID 652067;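 active = activation above the mean of all tested compounds plus 3 SD, cut at about 5.5% in these data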;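 also: 100% = response to 3 µM Δ7-dafachronic acid high control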
hgDAF-12 ag: activates the H. glycines DAF-12 receptor ligand-binding domain. AID 687014. HEK293 GAL4-hgDAF12 UAS-luciferase reporter, agonist luminescence; normalized to butyrate control. 370,000 compounds, 1.8% hits. activation, % at 6.8 µM;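 active = activation above a cutoff set at the mean of all screened compounds plus 3 SD, cut at about 10% in these data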;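 also: 0% = DMSO wells and 100% = sodium butyrate wells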
DAX1 inh-2: blocks DAX1 repression of SF-1 activated StAR promoter; HEK293T StAR-luciferase reporter, SF-1/DAX-1 repression relief; 370,000 compounds, 1.1% hits; inhibition, % at 6.8 µM;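 active = inhibition above the mean over all tested compounds plus 3 SD, cut at about 3.6% in these data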;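 also: 0% = DAX-1 cells with DMSO and 100% = cells lacking DAX-1 with DMSO; higher inhibition means more luminescence from relief of DAX-1 repression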
AHR act cf: confirmation of human aryl hydrocarbon receptor activators; shares compounds with AHR act; human cells, AHR-responsive luciferase reporter, luminescence; activation, % at 9 µM; 2,300 compounds, 87% hits; in the data active = activation above about 49%;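 also: HepG2 hepatoma cells carrying a DRE-driven firefly luciferase reporter; 0% = vehicle wells and 100% = reference agonist wells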
PXR act counter: activates human PXR in AHR activator counter-screen; shares compounds with AHR act; cell-based PXR reporter, luciferase luminescence; activation, % at 11.6 µM; 2,300 compounds, 88% hits; in the data active = activation above about 11%;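 also: human hepatoma DPX-2 cells expressing full-length human PXR; 0% = DMSO and 100% = reference agonist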
DAX1 conf: NR0B1 (human) inhibition, confirmation; shares compounds with DAX1 inh-2; HEK293T StAR-promoter luciferase reporter, SF-1/DAX-1 repression; inhibition, % at 6.8 µM; 2,400 compounds, 87% hits;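 active = inhibition above the average of every tested compound plus 3 SD, cut at about 3.8% in these data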;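 also: 0% = DAX-1 cells with DMSO and 100% = no DAX-1 control cells with DMSO; active compounds raise luminescence by relieving repression of the StAR reporter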
Target sequence (P51843 whole entry, looked up): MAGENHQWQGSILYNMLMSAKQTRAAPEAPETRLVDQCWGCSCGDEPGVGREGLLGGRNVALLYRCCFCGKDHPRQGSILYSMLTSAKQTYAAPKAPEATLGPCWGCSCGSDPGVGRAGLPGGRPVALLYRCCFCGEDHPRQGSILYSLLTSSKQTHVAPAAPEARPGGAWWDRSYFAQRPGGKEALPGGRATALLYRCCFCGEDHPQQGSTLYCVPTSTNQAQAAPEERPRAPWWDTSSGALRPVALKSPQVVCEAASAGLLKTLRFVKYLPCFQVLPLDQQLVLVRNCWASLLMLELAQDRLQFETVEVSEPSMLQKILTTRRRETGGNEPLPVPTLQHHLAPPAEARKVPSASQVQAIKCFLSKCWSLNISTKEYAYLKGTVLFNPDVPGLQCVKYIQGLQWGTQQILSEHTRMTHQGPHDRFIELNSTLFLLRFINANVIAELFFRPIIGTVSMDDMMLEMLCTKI
SF1 mutant ctr: nonselective inhibitor or artifact in SF-1 mutant DAX1 counter-screen. inhibition, % at 6.8 µM. AID 652136. HEK293 StAR-luciferase, SF-1 AF2 mutant, luminescence. 2,400 compounds, 78% hits. shares compounds with DAX1 inh-2;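 active = inhibition above the mean of all tested compounds plus 3 SD, cut at about 3% in these data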;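 also: 0% = DAX-1 transfected cells with DMSO and 100% = cells without DAX-1 with DMSO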
LXRb hcDAF ctr: counter-screen for hcDAF-12 agonists: agonists of human LXR-beta | shares compounds with hcDAF-12 act | HEK293 Gal4-LXR tk-luc reporter, luminescence, 24 h; normalized: DMSO 0%, positive control 100% | activation, % at 6.8 µM | 3,400 tested, under 10 active | AID 743027;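 active = mean percent activation of the reporter above a cutoff set as the average over tested compounds plus their standard deviation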
hcDAF12 conf: confirmation of H. contortus DAF-12 agonists; activation, % at 6.8 µM; HEK293 hcDAF-12 lit1-tk-luc reporter, luminescence; % of Δ7-dafachronic acid response; 3,400 compounds, 61% hits; shares compounds with hcDAF-12 act;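 active = mean activation across triplicate tests above the threshold derived from the earlier primary screen, cut at about 5.5% in these data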;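 also: 0% = DMSO only wells and 100% = 3 µM Δ7-dafachronic acid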
* hit, by the source's call; / = not tested or not shown.

SMILES	DAX1 inh-1	ssDAF12 agonist	AHR act	hcDAF-12 act	hgDAF-12 ag	DAX1 inh-2	AHR act cf	PXR act counter	LXRb hcDAF ctr	hcDAF12 conf	others
CCOC(=O)N1CCN(C(=O)CSc2nc3c([nH]c4ccccc43)c(=O)n2CC)CC1	0	0	101*	8.3*	1	-5	94*	54*	0	1
CC(=O)c1cc(O)c2ccccc2c1O	2	0	90*	10*	2	0	118*	9	0	3
O=C(NCCCn1ccnc1)C1CC(c2ccccc2Cl)=NO1 (stereo not drawn)	0	-1	-1	-1	-4	-1	/	/	/	/
O=C(NC1CCN(C(=O)N2CCOCC2)CC1)c1ccccc1	1	-1	-1	-2	1	-1	/	/	/	/
CN(CC(=O)Nc1cccc(F)c1)C(=O)CC1CCCCC1	0	-1	0	0	1	2	/	/	/	/
CC1CCN(C(=O)c2cc3c(ccc4ccccc43)o2)CC1	-1	0	-7	9.1*	12*	19*	/	/	2	6.5*	DAX1 conf=10*;SF1 mutant ctr=4.3*
Cc1ccc(-c2nnc(N3CC(C)OC(C)C3)c3ccccc23)cc1 (stereo not drawn)	0	-1	0	-1	-4	-1	/	/	/	/
Cn1c(/C=N/Nc2nc3ccccc3[nH]2)nc2ccccc21	2	1.9*	88*	17*	15*	5.5*	60*	9	2	8.0*	DAX1 conf=-2;SF1 mutant ctr=-4
c1ccc(Nc2nc(-c3cccs3)cs2)nc1	1	2.6*	117*	15*	12*	4.6*	155*	23*	2	19*	DAX1 conf=13*;SF1 mutant ctr=5.1*
CC(=O)N1N=C(c2ccccc2)CC1c1ccccc1[N+](=O)[O-] (stereo not drawn)	0	0	35	5	2	0	/	/	/	/
COc1ccccc1NC(=O)Nc1ccccc1N1CCOCC1	4	-1	12	0	3	0	/	/	/	/
Cc1ccccc1S(=O)(=O)/N=C(/Nc1c(C)n(C)n(-c2ccccc2)c1=O)c1ccccc1	0	-1	1	-1	1	-1	/	/	/	/
CC(=O)Nc1cccc(-c2csc(Nc3ccccn3)n2)c1	2	0	85*	5	7	4.5*	74*	8	/	/	DAX1 conf=12*;SF1 mutant ctr=6.0*
c1ccc(-c2nnc(OCc3cccnc3)c3ccccc23)cc1	1	-1	17	-2	0	-1	/	/	/	/
Nc1cc2c3c(cccc3c1)C(=O)N(CCN1CCCC1)C2=O	-1	1.8*	142*	16*	-6	-1	201*	/	0	12*
Cc1ccc(NCc2nc3ccccc3n2C)cc1C	3	1.7*	103*	13*	13*	3	127*	26*	1	8.2*
O=C(CSCC(=O)Nc1nc(-c2ccc3c(c2)OCO3)cs1)Nc1nccs1	-1	-1	100*	8.4*	9	1	63*	27*	0	-1
O=C(/C=C/Nc1ccccc1C(F)(F)F)c1ccco1	1	1.1*	8	10*	19*	4.9*	/	/	1	9.1*	DAX1 conf=13*;SF1 mutant ctr=8.3*
CC(C)(C)c1ccc(-c2nnc(SCC(=O)Nc3cccc4ccccc34)n2Cc2ccco2)cc1	/	-2	/	-3	0	0	/	/	/	/
Clc1ccc(-c2cn3cc(Br)ccc3n2)cc1Cl	2	3.0*	90*	14*	23*	8.0*	137*	16*	/	/	DAX1 conf=13*;SF1 mutant ctr=5.2*
O=C(CCSc1ccccc1)Nc1ccc(OCc2ccccc2)cc1	0	-1	0	0	0	-1	/	/	/	/
Clc1nc(-c2ccccn2)nc2scc(-c3ccccc3)c12	1	0	80*	12*	14*	2	59*	25*	1	6.6*
Nc1ccc2nc(-c3ccc(Cl)cc3)[nH]c2c1	2	0	167*	7.0*	4	2	111*	33*	1	4
CC(=O)c1c(NC(=O)c2ccccc2)[nH]c(-c2ccccc2)nc1=S	2	-1	16	1	3	1	/	/	/	/
COC(=O)c1[nH]c2ccccc2c1NC(=O)Oc1ccccc1	3	0	95*	8.4*	6	1	48*	19*	0	7.4*
SMILES	DAX1 inh-1	ssDAF12 agonist	AHR act	hcDAF-12 act	hgDAF-12 ag	DAX1 inh-2	AHR act cf	PXR act counter	LXRb hcDAF ctr	hcDAF12 conf	others
COc1ccc(-c2csc(Nc3ccc(Oc4ccccc4)cc3)n2)cc1	/	-2	/	-2	-2	-3	/	/	/	/
Fc1ccc2nc3[nH]c4ccccc4c3nc2c1	3	1	134*	9.0*	12*	4.8*	189*	21*	2	11*	DAX1 conf=14*;SF1 mutant ctr=8.5*
O=C(c1cc(S(=O)(=O)N2CCOCC2)ccc1Cl)N1CCC(Cc2ccccc2)CC1	0	-2	-1	-1	0	-2	/	/	/	/
c1cncc(-c2nc(-c3ccc4c(c3)OCO4)cs2)c1	1	0	95*	6.8*	12*	2	80*	27*	1	5
Cc1ccccc1-c1cnc(C(O)c2cc(Cl)cc(Cl)c2)[nH]1 (stereo not drawn)	/	0	/	1	0	-1	/	/	/	/
Cc1ccc(SCc2nc(-c3cccnc3)no2)cc1	0	0	6	0	0	0	/	/	/	/
Cc1cc(SCC(=O)c2cccs2)nc2ccccc12	2	0	99*	8.8*	9	1	103*	155*	0	4
CC(C)c1ccc(NC2CCCN(C(=O)c3cnsn3)C2)cc1 (stereo not drawn)	-1	0	18	-1	-2	-2	/	/	/	/
O=C(CCNC(=O)c1ccccc1)N/N=C/c1ccc([N+](=O)[O-])cc1	-1	-1	4	-1	-1	0	/	/	/	/
